The nature of experiment [1]: antimalarial activity against Dd2 strain (AID 2302;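 active means growth inhibition above 50% at the single 2 µM test dose, taken to imply half-maximal potency below 2 µM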;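 further: 0% = DMSO untreated growth and 100% = chloroquine plus artemisinin killed control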). The note with it: P. falciparum Dd2 in RBCs, LDH growth readout, 72 h; at 2 µM; stronger effect = higher value.
The nature of experiment [2]: human hepatoma cell viability loss – ATP luminescence, cytotoxicity control for P. falciparum antimalarial project, primary screen (AID 2303;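 active means inhibition above 50%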;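 further: 0% = DMSO wells and 100% = digitonin-killed cells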). The note with it: HepG2 viability, 24-48 h, at 10 µM, stronger effect = higher value.
In experiment [3] the target is L-lactate dehydrogenase (Plasmodium falciparum (isolate CDC / Honduras)) (UniProt Q27743). Kind of experiment: PfLDH activity inhibition – cell lysate, 3D7 strain, counter-screen for P. falciparum growth inhibition project (AID 2304).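 Further: 0% = vehicle and 100% = reference inhibitor.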 The note with it: P. falciparum 3D7 crude extract, LDH APAD/NBT absorbance; at 2 µM; stronger effect = higher value. Background: A counterscreen serves to expose hits that act by an unwanted route or on another target.
Chain of L-lactate dehydrogenase (Plasmodium falciparum (isolate CDC / Honduras)) (Q27743 whole entry, looked up): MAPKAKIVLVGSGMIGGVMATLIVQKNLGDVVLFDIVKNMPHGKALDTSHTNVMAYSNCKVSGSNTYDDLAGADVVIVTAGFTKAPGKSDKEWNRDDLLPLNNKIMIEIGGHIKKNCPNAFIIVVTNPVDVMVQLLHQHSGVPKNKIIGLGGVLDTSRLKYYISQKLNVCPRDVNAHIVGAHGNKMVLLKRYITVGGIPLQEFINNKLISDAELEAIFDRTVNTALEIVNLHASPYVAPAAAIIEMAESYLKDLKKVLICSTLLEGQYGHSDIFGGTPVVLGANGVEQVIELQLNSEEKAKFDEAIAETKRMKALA

Experiment [4] can be described thus: inhibition of 3D7 malaria parasite growth – strain 3D7 (AID 2306).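 Further: 0% = DMSO wells and 100% = chloroquine plus artemisinin control wells.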 The note with it: P. falciparum 3D7 erythrocytic growth, LDH absorbance, 72 h; at 2 µM; stronger effect = higher value.
Experiment [5] addresses Calcium-dependent protein kinase 1 (Plasmodium falciparum (isolate 3D7)) (UniProt P62344). Briefly: PfCDPK1 kinase inhibitors, biochemical, TCAMS library (AID 1159585; cut-off not given, nearly all actives have IC50 up to about 0.98 µM;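 further: inhibitors leave more ATP so luminescence rises with inhibition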). To be noted: recombinant PfCDPK1, Kinase-Glo ATP depletion luminescence. On the technique in general: Kinase-Glo measures the ATP left after a reaction by luminescence.
Experiment [6] concerns the target Plasmodium falciparum protein kinase 6 (PK6, PF3D7_1337100) (UniProt Q8IDW1). Briefly: PfPK6 kinase inhibitors, biochemical, TCAMS library (AID 1159586). The note with it: recombinant PfPK6, Kinase-Glo ATP depletion luminescence.
For experiment [7], the target named is Protein kinase 7 (PK7), Plasmodium falciparum 3D7 (PF3D7_0213400) (UniProt Q7YTF7). Kind of experiment: inhibition of Plasmodium PK7 catalytic activity – biochemical, TCAMS antimalarial set, Kinase-Glo luminescence (AID 1159587). To be noted: recombinant PfPK7, Kinase-Glo ATP depletion luminescence.
Chain of Protein kinase 7 (PK7), Plasmodium falciparum 3D7 (PF3D7_0213400) (Q7YTF7 1-343): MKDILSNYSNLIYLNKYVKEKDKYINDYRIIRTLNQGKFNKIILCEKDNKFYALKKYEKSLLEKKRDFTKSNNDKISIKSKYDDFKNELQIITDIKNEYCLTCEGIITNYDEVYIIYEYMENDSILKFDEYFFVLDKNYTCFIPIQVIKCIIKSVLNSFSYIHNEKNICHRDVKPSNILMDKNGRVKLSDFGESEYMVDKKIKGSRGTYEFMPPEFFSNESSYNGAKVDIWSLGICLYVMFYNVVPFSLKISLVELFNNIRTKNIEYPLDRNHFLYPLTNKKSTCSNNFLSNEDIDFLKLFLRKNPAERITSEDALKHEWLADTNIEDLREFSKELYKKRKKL
For experiment [8], the target named is Calcium-dependent protein kinase 4 (Plasmodium falciparum (isolate 3D7)) (UniProt Q8IBS5). Briefly: PfCDPK4 kinase inhibitors, biochemical, TCAMS library (AID 1159588; cut-off not given, nearly all actives have IC50 up to about 0.91 µM). The note with it: recombinant PfCDPK4, Kinase-Glo ATP depletion luminescence.
Chain of Calcium-dependent protein kinase 4 (Plasmodium falciparum (isolate 3D7)) (Q8IBS5 whole entry, looked up): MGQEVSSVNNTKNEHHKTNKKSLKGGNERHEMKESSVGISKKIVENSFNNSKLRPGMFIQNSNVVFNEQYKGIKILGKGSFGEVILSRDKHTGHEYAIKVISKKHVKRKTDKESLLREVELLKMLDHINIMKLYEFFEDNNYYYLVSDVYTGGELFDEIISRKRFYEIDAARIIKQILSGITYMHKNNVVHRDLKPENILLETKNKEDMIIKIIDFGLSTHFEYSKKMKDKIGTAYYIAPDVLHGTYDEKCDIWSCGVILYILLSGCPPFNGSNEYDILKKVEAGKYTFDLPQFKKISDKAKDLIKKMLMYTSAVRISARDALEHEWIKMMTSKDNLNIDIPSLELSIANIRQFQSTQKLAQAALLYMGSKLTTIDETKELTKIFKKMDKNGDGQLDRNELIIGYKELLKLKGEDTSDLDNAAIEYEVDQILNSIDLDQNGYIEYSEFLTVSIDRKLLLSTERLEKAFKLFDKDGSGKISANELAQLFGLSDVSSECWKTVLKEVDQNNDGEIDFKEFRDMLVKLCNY

Structures are written as SMILES. Unmarked numbers belong to inactive results. For some of these results: Entries with a potency or affinity are not part of this list. Active and inactive are the calls of the source. Unless noted, how the calls were made is not given here.

Chain of Calcium-dependent protein kinase 1 (Plasmodium falciparum (isolate 3D7)) (P62344 whole entry, looked up): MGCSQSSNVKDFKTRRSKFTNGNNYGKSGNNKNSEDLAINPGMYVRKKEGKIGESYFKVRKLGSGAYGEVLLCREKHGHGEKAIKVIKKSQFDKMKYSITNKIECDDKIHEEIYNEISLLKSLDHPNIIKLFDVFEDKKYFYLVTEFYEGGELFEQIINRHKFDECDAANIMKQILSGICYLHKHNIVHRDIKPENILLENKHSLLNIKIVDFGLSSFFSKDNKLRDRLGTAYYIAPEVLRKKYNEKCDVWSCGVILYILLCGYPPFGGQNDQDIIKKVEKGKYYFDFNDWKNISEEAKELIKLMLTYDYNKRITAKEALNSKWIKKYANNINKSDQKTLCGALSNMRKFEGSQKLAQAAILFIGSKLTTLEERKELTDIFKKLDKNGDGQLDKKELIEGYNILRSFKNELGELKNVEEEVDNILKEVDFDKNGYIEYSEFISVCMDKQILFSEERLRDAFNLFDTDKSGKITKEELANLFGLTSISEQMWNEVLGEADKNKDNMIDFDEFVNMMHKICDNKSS
Chain of Plasmodium falciparum protein kinase 6 (PK6, PF3D7_1337100) (Q8IDW1 1-305): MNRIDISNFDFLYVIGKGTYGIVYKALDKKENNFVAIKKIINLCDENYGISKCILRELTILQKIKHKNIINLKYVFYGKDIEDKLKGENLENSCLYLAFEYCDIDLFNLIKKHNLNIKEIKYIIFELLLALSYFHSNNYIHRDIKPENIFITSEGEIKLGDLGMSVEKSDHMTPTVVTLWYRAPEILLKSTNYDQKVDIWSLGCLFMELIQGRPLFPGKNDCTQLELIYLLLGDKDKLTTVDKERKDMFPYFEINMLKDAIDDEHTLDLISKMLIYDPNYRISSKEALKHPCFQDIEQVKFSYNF

A word on the inhibition: it is the drop in the measured response relative to a control, in per cent. Take `CCOc1ccc(NC(=O)c2ccc(CN3CCCN(Cc4cccc(O)c4)CC3)cc2)cc1`: the growth inhibition in experiment [1] was 9%; in experiment [4], 85% (active). Besides, the values for the inhibition in experiment [2] and in experiment [3] were 44% and 0%, respectively. Also, the result in experiment [5], in experiment [6], in experiment [7] and in experiment [8] was inactive.

For `CO/C(=C\C=C\c1cc2cc(Cl)c(Cl)cc2[nH]1)C(=O)NCC(C)(C)CN(C)C`, the values for the growth inhibition in experiment [1] and in experiment [4] were 27% and 81% (active), respectively. Also, the inhibition in experiment [2] was 35%; in experiment [3], 1%. For the same molecule, the outcome in experiment [5], in experiment [6], in experiment [7] and in experiment [8] was inactive.

As to `COc1cc(NC(=O)Nc2ccc(Br)cc2C(=O)Nc2ccc(Br)cc2)cc(OC)c1OC`, the growth inhibition in experiment [1] was 98% (active); in experiment [4] it was 99% (active). For the same molecule, the figures for the inhibition in experiment [2] and in experiment [3] were -4% and 7%, respectively. The outcome in experiment [5], in experiment [6], in experiment [7] and in experiment [8] was inactive.

Turning to `CCn1c2c(c(=N)c3ccccc31)CCC2`, the growth inhibition is 61% (active) in experiment [1] and 83% (active) in experiment [4]. For the same molecule, the inhibition was 11% in experiment [2] and 8% in experiment [3]. Also, the outcome in experiment [5], in experiment [6], in experiment [7] and in experiment [8] was inactive.

`COc1ccc(Nc2nccc(-c3ccc4c(-c5ccsc5)cnc(N)c4c3)n2)cc1`: the growth inhibition is 98% (active) in experiment [1] and 101% (active) in experiment [4]. In addition, the inhibition in experiment [2] is 38%; in experiment [3], -1%. Moreover, the outcome in experiment [5], in experiment [6], in experiment [7] and in experiment [8] was inactive.

Consider `O=c1[nH]c2c(c(O)c1[N+](=O)[O-])CCC2`, for which the growth inhibition in experiment [1] was 1%; in experiment [4], 97% (active). Further, the inhibition in experiment [2] is 9%; in experiment [3] it was -5%. Moreover, the result in experiment [5], in experiment [6], in experiment [7] and in experiment [8] was inactive.

As to `FC(F)(F)c1ccc2nc(-c3cccc(-c4ccc(CNCCc5ccncc5)cc4)c3)[nH]c2c1`, the values for the growth inhibition in experiment [1] and in experiment [4] were 100% (active) and 99% (active), respectively. In addition, the inhibition was 23% in experiment [2] and -1% in experiment [3]. Also, the result in experiment [5], in experiment [6], in experiment [7] and in experiment [8] was inactive.

Consider `CC(=O)Nc1ncc(C(=O)Nc2cccc(-c3cccc(-c4nc5ccc(F)cc5[nH]4)c3)c2)s1`, for which the values for the growth inhibition in experiment [1] and in experiment [4] were 93% (active) and 101% (active), respectively. The inhibition in experiment [2] is 27%; in experiment [3], 5%. The outcome in experiment [5], in experiment [6], in experiment [7] and in experiment [8] was inactive.

Take `Cc1[nH]c(C)c(-c2ccc(Cl)cc2Cl)c(=O)c1Br`: the figures for the growth inhibition in experiment [1] and in experiment [4] were 57% (active) and 87% (active), respectively. For the same molecule, the inhibition in experiment [2] was 3%; in experiment [3], -4%. For the same molecule, the result in experiment [5], in experiment [6], in experiment [7] and in experiment [8] was inactive.

For the molecule `CN(C)CCCOc1ccc(CNCc2cccc(Oc3ccc(Cl)cc3)c2)cc1`, the growth inhibition in experiment [1] is 30%; in experiment [4], 100% (active). Moreover, the inhibition in experiment [2] was 52% (active); in experiment [3] it was 0%. The result in experiment [5], in experiment [6], in experiment [7] and in experiment [8] was inactive.

Consider `CC(=O)c1ccc(-c2ccc(C(=O)NCCCCN3CCC(c4ccc5c(c4O)CCCC5)CC3)cc2)cc1`, for which the results for the growth inhibition in experiment [1] and in experiment [4] were 83% (active) and 100% (active), respectively. The inhibition was 87% (active) in experiment [2] and 1% in experiment [3]. In addition, the outcome in experiment [5], in experiment [6], in experiment [7] and in experiment [8] was inactive.

As to `Cc1cc(C2CCN(CCCCNC(=O)c3ccc(-c4ccc(C#N)cc4)cc3)CC2)c(C)cc1OCCO`, the growth inhibition in experiment [1] is 68% (active); in experiment [4] it was 96% (active). Also, the inhibition in experiment [2] is 20%; in experiment [3] it was 2%. The outcome in experiment [5], in experiment [6], in experiment [7] and in experiment [8] was inactive.

With `NC(N)=Nc1nc(-c2cccc(NC(=O)NCc3cccc4ccccc34)c2)cs1`, the growth inhibition in experiment [1] is 32%; in experiment [4], 101% (active). Moreover, the inhibition is 14% in experiment [2] and 5% in experiment [3]. For the same molecule, the result in experiment [5], in experiment [6], in experiment [7] and in experiment [8] was inactive.

Consider `CCC(C)CN1CCN(c2ccc(NC(=O)c3cccs3)cc2)C(C)C1` (stereo not given), for which the growth inhibition in experiment [1] and in experiment [4] was 95% (active) in each case. Moreover, the inhibition in experiment [2] was -4%; in experiment [3], -2%. For the same molecule, the result in experiment [5], in experiment [6], in experiment [7] and in experiment [8] was inactive.

`COc1cc2nc(N3CCC(CNC(=O)c4ccc(-c5ccc(C(=O)N(C)C)cc5C)cc4)CC3)nc(N3CCN(C)CC3)c2cc1OC`: the growth inhibition in experiment [1] is 84% (active); in experiment [4] it was 88% (active). In addition, the inhibition is 26% in experiment [2] and -10% in experiment [3]. The outcome in experiment [5], in experiment [6], in experiment [7] and in experiment [8] was inactive.

As for `CCCC/C=C(\Cl)c1ccc(O)c2c1C[C@H]1C[C@H]3[C@H](N(C)C)C(=O)C(C(N)=O)=C(O)[C@@]3(O)C(=O)C1=C2O`, the growth inhibition in experiment [1] was 98% (active); in experiment [4], 90% (active). Also, the inhibition in experiment [2] is 16%; in experiment [3], -4%. Also, the result in experiment [5], in experiment [6], in experiment [7] and in experiment [8] was inactive.

Consider `OC(CNCc1ccccc1OCc1ccccc1)c1cccc(I)c1` (stereo not given), for which the growth inhibition in experiment [1] and in experiment [4] was 100% (active) throughout. The inhibition was 2% in experiment [2] and -1% in experiment [3]. Also, the result in experiment [5], in experiment [6], in experiment [7] and in experiment [8] was inactive.

Regarding `COc1ccc(CCNC(=O)c2cnc3c(c2)nc(-c2cnc(-c4ccccc4)[nH]2)n3CCc2cnc[nH]2)cc1`, the results for the growth inhibition in experiment [1] and in experiment [4] were 70% (active) and 96% (active), respectively. Moreover, the figures for the inhibition in experiment [2] and in experiment [3] were 16% and 1%, respectively. Further, the outcome in experiment [5], in experiment [6], in experiment [7] and in experiment [8] was inactive.

As to `COc1cc(Cc2cnc(N)nc2N)ccc1OCc1ccc(NC(C)=O)cc1`, the growth inhibition in experiment [1] is 0%; in experiment [4], 98% (active). Moreover, the inhibition in experiment [2] was 9%; in experiment [3], -6%. In addition, the result in experiment [5], in experiment [6], in experiment [7] and in experiment [8] was inactive.

Consider `CCOc1cc(C(=O)Nc2ccccc2N2CCN(S(C)(=O)=O)CC2)cc(OCC)c1OCC`, for which the growth inhibition is 80% (active) in experiment [1] and 91% (active) in experiment [4]. The figures for the inhibition in experiment [2] and in experiment [3] were -1% and -2%, respectively. For the same molecule, the outcome in experiment [5], in experiment [6], in experiment [7] and in experiment [8] was inactive.

(Values after PubChem BioAssay.)
